Substitutions are numbered along the chain they refer to.
How the values were obtained:
Test in all cases: PBM; 200 nM protein, PBS
Conditions in all cases: dsDNA, one strand shown
VENTX [1] = target: T1, VENTX (Homo sapiens, UniProt O95231 78-163, R121Q)
T1 sequence: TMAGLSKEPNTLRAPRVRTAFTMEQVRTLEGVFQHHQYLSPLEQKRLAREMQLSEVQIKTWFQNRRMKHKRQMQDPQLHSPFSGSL

HOXA4 [2] = target: HOXA4 (Homo sapiens, UniProt Q00056 201-287, W262R)
VENTX [3] = target: T2, VENTX (Homo sapiens, UniProt O95231 78-163)
T2 sequence: T1 sequence with Q44R

PRRX1 [4] = target: PRRX1 (Homo sapiens, UniProt P54821 80-166, F113S)
Sequence of PRRX1 (Homo sapiens, UniProt P54821 80-166, F113S) (P54821 80-166 F113S): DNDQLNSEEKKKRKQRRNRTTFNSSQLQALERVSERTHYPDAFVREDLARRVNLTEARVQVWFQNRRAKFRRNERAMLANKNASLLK

VENTX [5] = target: T3, VENTX (Homo sapiens, UniProt O95231 78-163, Y115F)
T3 sequence: T1 sequence with Y38F, Q44R

HOXA4 [6] = target: HOXA4 (Homo sapiens, UniProt Q00056 201-287, R217L)
Sequence of HOXA4 (Homo sapiens, UniProt Q00056 201-287, R217L) (Q00056 201-287 R217L): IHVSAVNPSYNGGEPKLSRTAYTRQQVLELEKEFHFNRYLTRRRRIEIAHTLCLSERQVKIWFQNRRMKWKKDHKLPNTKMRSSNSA

HOXA4 [7] = target: HOXA4 (Homo sapiens, UniProt Q00056 201-287)
Sequence of HOXA4 (Homo sapiens, UniProt Q00056 201-287) (Q00056 201-287): as the sequence (Q00056 201-287 R217L) above, with L17R counted along it

HOXA4 [8] = target: HOXA4 (Homo sapiens, UniProt Q00056 201-287, W262F)
Sequence of HOXA4 (Homo sapiens, UniProt Q00056 201-287, W262F) (Q00056 201-287 W262F): as the sequence (Q00056 201-287 R217L) above, with L17R, W62F counted along it

PRRX1 [9] = target: PRRX1 (Homo sapiens, UniProt P54821 80-166)
Sequence of PRRX1 (Homo sapiens, UniProt P54821 80-166) (P54821 80-166): as the sequence (P54821 80-166 F113S) above, with S34F counted along it

HOXB9 [10] = target: HOXB9 (Homo sapiens, UniProt P17482 171-250, T197M)
Sequence of HOXB9 (Homo sapiens, UniProt P17482 171-250, T197M) (P17482 171-250 T197M): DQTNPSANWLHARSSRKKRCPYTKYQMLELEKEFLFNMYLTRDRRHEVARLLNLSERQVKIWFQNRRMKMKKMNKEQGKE

HOXB9 [11] = target: HOXB9 (Homo sapiens, UniProt P17482 171-250)
Sequence of HOXB9 (Homo sapiens, UniProt P17482 171-250) (P17482 171-250): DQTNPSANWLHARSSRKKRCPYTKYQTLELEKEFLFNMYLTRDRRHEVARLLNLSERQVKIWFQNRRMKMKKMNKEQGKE

ALX3 [12] = target: ALX3 (Homo sapiens, UniProt O95076 139-225, N203Q)
Sequence of ALX3 (Homo sapiens, UniProt O95076 139-225, N203Q) (O95076 139-225 N203Q): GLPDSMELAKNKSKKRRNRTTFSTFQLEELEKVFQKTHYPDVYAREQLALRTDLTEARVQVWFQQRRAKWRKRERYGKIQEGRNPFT

ALX3 [13] = target: ALX3 (Homo sapiens, UniProt O95076 139-225)
Sequence of ALX3 (Homo sapiens, UniProt O95076 139-225) (O95076 139-225): as the sequence (O95076 139-225 N203Q) above, with Q65N counted along it

ALX3 [14] = target: ALX3 (Homo sapiens, UniProt O95076 139-225, L168Q)
Sequence of ALX3 (Homo sapiens, UniProt O95076 139-225, L168Q) (O95076 139-225 L168Q): as the sequence (O95076 139-225 N203Q) above, with L30Q, Q65N counted along it

HOXB9 [15] = target: HOXB9 (Homo sapiens, UniProt P17482 171-250, R186Q)
Sequence of HOXB9 (Homo sapiens, UniProt P17482 171-250, R186Q) (P17482 171-250 R186Q): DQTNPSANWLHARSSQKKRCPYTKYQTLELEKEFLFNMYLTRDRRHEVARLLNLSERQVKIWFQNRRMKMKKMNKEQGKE

ALX3 [16] = target: ALX3 (Homo sapiens, UniProt O95076 139-225, L168V)
Sequence of ALX3 (Homo sapiens, UniProt O95076 139-225, L168V) (O95076 139-225 L168V): as the sequence (O95076 139-225 N203Q) above, with L30V, Q65N counted along it

ALX3 [17] = target: ALX3 (Homo sapiens, UniProt O95076 139-225, N203S)
Sequence of ALX3 (Homo sapiens, UniProt O95076 139-225, N203S) (O95076 139-225 N203S): as the sequence (O95076 139-225 N203Q) above, with Q65S counted along it

HOXC9 [18] = target: HOXC9 (Homo sapiens, UniProt P31274 178-260, K195R)
Sequence of HOXC9 (Homo sapiens, UniProt P31274 178-260, K195R) (P31274 178-260 K195R): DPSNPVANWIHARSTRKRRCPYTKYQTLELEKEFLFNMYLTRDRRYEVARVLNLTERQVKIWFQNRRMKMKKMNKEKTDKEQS

HOXA7 [19] = target: HOXA7 (Homo sapiens, UniProt P31268 116-202)
Sequence of HOXA7 (Homo sapiens, UniProt P31268 116-202) (P31268 116-202): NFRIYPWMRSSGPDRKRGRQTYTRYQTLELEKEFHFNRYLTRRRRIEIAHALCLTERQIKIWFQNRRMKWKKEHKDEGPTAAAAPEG

HOXC10 [20] = target: HOXC10 (Homo sapiens, UniProt Q9NYD6 254-340)
Sequence of HOXC10 (Homo sapiens, UniProt Q9NYD6 254-340) (Q9NYD6 254-340): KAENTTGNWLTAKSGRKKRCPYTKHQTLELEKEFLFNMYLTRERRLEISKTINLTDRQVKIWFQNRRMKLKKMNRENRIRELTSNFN

HOXB6 [21] = target: HOXB6 (Homo sapiens, UniProt P17509 132-218, K202E)
Sequence of HOXB6 (Homo sapiens, UniProt P17509 132-218, K202E) (P17509 132-218 K202E): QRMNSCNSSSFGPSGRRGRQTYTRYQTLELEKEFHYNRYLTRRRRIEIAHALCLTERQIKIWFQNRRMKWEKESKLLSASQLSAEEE

HOXC9 [22] = target: HOXC9 (Homo sapiens, UniProt P31274 178-260)
Sequence of HOXC9 (Homo sapiens, UniProt P31274 178-260) (P31274 178-260): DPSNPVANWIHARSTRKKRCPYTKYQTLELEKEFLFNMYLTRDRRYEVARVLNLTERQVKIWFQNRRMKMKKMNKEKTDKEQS

HOXC9 [23] = target: HOXC9 (Homo sapiens, UniProt P31274 178-260, R193K)
Sequence of HOXC9 (Homo sapiens, UniProt P31274 178-260, R193K) (P31274 178-260 R193K): as the sequence (P31274 178-260) above, with R16K counted along it

HOXC10 [24] = target: HOXC10 (Homo sapiens, UniProt Q9NYD6 254-340, K271E)
Sequence of HOXC10 (Homo sapiens, UniProt Q9NYD6 254-340, K271E) (Q9NYD6 254-340 K271E): as the sequence (Q9NYD6 254-340) above, with K18E counted along it

HOXC9 [25] = target: HOXC9 (Homo sapiens, UniProt P31274 178-260, R222W)
Sequence of HOXC9 (Homo sapiens, UniProt P31274 178-260, R222W) (P31274 178-260 R222W): as the sequence (P31274 178-260) above, with R45W counted along it

HOXA7 [26] = target: HOXA7 (Homo sapiens, UniProt P31268 116-202, W177C)
Sequence of HOXA7 (Homo sapiens, UniProt P31268 116-202, W177C) (P31268 116-202 W177C): as the sequence (P31268 116-202) above, with W62C counted along it

HOXB6 [27] = target: HOXB6 (Homo sapiens, UniProt P17509 132-218)
Sequence of HOXB6 (Homo sapiens, UniProt P17509 132-218) (P17509 132-218): as the sequence (P17509 132-218 K202E) above, with E71K counted along it

SIX6 [28] = target: T4, SIX6 (Homo sapiens, UniProt O95475 114-200, L167I)
T4 sequence: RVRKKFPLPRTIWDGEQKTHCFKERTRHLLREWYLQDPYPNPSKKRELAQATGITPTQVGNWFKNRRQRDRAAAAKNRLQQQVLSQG

SIX6 [29] = target: T5, SIX6 (Homo sapiens, UniProt O95475 114-200, L143V)
T5 sequence: T4 sequence with L30V, I54L

SIX6 [30] = target: T6, SIX6 (Homo sapiens, UniProt O95475 114-200, H141N)
T6 sequence: T4 sequence with H28N, I54L

SIX6 [31] = target: T7, SIX6 (Homo sapiens, UniProt O95475 114-200, T165P)
T7 sequence: T4 sequence with T52P, I54L

SIX6 [32] = target: T8, SIX6 (Homo sapiens, UniProt O95475 114-200, L167M)
T8 sequence: T4 sequence with I54M

SIX6 [33] = target: T9, SIX6 (Homo sapiens, UniProt O95475 114-200, L143M)
T9 sequence: T4 sequence with L30M, I54L

SIX6 [34] = target: T10, SIX6 (Homo sapiens, UniProt O95475 114-200, L143I)
T10 sequence: T4 sequence with L30I, I54L

SIX6 [35] = target: T11, SIX6 (Homo sapiens, UniProt O95475 114-200, T165G)
T11 sequence: T4 sequence with T52G, I54L

SIX6 [36] = target: T12, SIX6 (Homo sapiens, UniProt O95475 114-200, T139Q)
T12 sequence: T4 sequence with T26Q, I54L

SIX6 [37] = target: T13, SIX6 (Homo sapiens, UniProt O95475 114-200, T165A)
T13 sequence: T4 sequence with T52A, I54L

SIX6 [38] = target: T14, SIX6 (Homo sapiens, UniProt O95475 114-200, L167V)
T14 sequence: T4 sequence with I54V

PROP1 [39] = target: PROP1 (Homo sapiens, UniProt O75360 56-141)
Sequence of PROP1 (Homo sapiens, UniProt O75360 56-141) (O75360 56-141): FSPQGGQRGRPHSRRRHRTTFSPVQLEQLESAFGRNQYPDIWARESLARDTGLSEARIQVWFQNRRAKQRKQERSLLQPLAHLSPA

SIX6 [40] = target: T15, SIX6 (Homo sapiens, UniProt O95475 114-200)
T15 sequence: T4 sequence with I54L

PROP1 [41] = target: PROP1 (Homo sapiens, UniProt O75360 56-141, R99H)
Sequence of PROP1 (Homo sapiens, UniProt O75360 56-141, R99H) (O75360 56-141 R99H): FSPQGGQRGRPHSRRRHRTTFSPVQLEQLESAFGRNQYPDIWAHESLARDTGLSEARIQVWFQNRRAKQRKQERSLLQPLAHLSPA

SIX6 [42] = target: T16, SIX6 (Homo sapiens, UniProt O95475 114-200, T165I)
T16 sequence: T4 sequence with T52I, I54L

PROP1 [43] = target: PROP1 (Homo sapiens, UniProt O75360 56-141, F88S)
Sequence of PROP1 (Homo sapiens, UniProt O75360 56-141, F88S) (O75360 56-141 F88S): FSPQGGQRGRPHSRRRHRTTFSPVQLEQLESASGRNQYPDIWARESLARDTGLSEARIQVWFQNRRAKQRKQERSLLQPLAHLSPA

Sequence of HOXA4 (Homo sapiens, UniProt Q00056 201-287, W262R) (Q00056 201-287 W262R): as the sequence (Q00056 201-287 R217L) above, with L17R, W62R counted along it

CGATTAAA
binding signal (VENTX [1]): 10.7 upbm affinity estimate (log intensity, higher = more binding, comparable within an allelic series)

CCCTTCCG
binding signal (VENTX [1]): 8.08 upbm affinity estimate (log intensity, higher = more binding, comparable within an allelic series) | binding signal (HOXA4 [2]): 9.79 upbm affinity estimate (log intensity, higher = more binding, comparable within an allelic series) | binding signal (VENTX [3]): 8.37 upbm affinity estimate (log intensity, higher = more binding, comparable within an allelic series) | binding signal (PRRX1 [4]): 9.35 upbm affinity estimate (log intensity, higher = more binding, comparable within an allelic series) | binding signal (VENTX [5]): 8.15 upbm affinity estimate (log intensity, higher = more binding, comparable within an allelic series) | binding signal (HOXA4 [6]): 9.96 upbm affinity estimate (log intensity, higher = more binding, comparable within an allelic series) | binding signal (HOXA4 [7]): 10 upbm affinity estimate (log intensity, higher = more binding, comparable within an allelic series) | binding signal (HOXA4 [8]): 10 upbm affinity estimate (log intensity, higher = more binding, comparable within an allelic series) | binding signal (PRRX1 [9]): 9.49 upbm affinity estimate (log intensity, higher = more binding, comparable within an allelic series)

GACCCAGC
binding signal (VENTX [1]): 8.18 upbm affinity estimate (log intensity, higher = more binding, comparable within an allelic series) | binding signal (HOXB9 [10]): 8.5 upbm affinity estimate (log intensity, higher = more binding, comparable within an allelic series) | binding signal (VENTX [3]): 8.16 upbm affinity estimate (log intensity, higher = more binding, comparable within an allelic series) | binding signal (VENTX [5]): 8.12 upbm affinity estimate (log intensity, higher = more binding, comparable within an allelic series) | binding signal (HOXB9 [11]): 8.47 upbm affinity estimate (log intensity, higher = more binding, comparable within an allelic series) | binding signal (ALX3 [12]): 7.75 upbm affinity estimate (log intensity, higher = more binding, comparable within an allelic series) | binding signal (ALX3 [13]): 7.56 upbm affinity estimate (log intensity, higher = more binding, comparable within an allelic series) | binding signal (ALX3 [14]): 7.85 upbm affinity estimate (log intensity, higher = more binding, comparable within an allelic series) | binding signal (HOXB9 [15]): 8.49 upbm affinity estimate (log intensity, higher = more binding, comparable within an allelic series) | binding signal (ALX3 [16]): 7.79 upbm affinity estimate (log intensity, higher = more binding, comparable within an allelic series) | binding signal (ALX3 [17]): 7.8 upbm affinity estimate (log intensity, higher = more binding, comparable within an allelic series)

AATGTATC
binding signal (VENTX [1]): 9.76 upbm affinity estimate (log intensity, higher = more binding, comparable within an allelic series) | binding signal (VENTX [3]): 10.1 upbm affinity estimate (log intensity, higher = more binding, comparable within an allelic series)

GCCATTAA
binding signal (VENTX [1]): 11.8 upbm affinity estimate (log intensity, higher = more binding, comparable within an allelic series) | binding signal (HOXB9 [10]): 10.1 upbm affinity estimate (log intensity, higher = more binding, comparable within an allelic series) | binding signal (HOXC9 [18]): 12.9 upbm affinity estimate (log intensity, higher = more binding, comparable within an allelic series) | binding signal (VENTX [3]): 12.3 upbm affinity estimate (log intensity, higher = more binding, comparable within an allelic series) | binding signal (HOXA7 [19]): 11.9 upbm affinity estimate (log intensity, higher = more binding, comparable within an allelic series) | binding signal (HOXC10 [20]): 12.3 upbm affinity estimate (log intensity, higher = more binding, comparable within an allelic series) | binding signal (VENTX [5]): 11.6 upbm affinity estimate (log intensity, higher = more binding, comparable within an allelic series) | binding signal (HOXB6 [21]): 10 upbm affinity estimate (log intensity, higher = more binding, comparable within an allelic series) | binding signal (HOXB9 [11]): 12.2 upbm affinity estimate (log intensity, higher = more binding, comparable within an allelic series) | binding signal (HOXC9 [22]): 13 upbm affinity estimate (log intensity, higher = more binding, comparable within an allelic series) | binding signal (HOXC9 [23]): 12.8 upbm affinity estimate (log intensity, higher = more binding, comparable within an allelic series) | binding signal (HOXC10 [24]): 12.2 upbm affinity estimate (log intensity, higher = more binding, comparable within an allelic series) | binding signal (HOXB9 [15]): 12 upbm affinity estimate (log intensity, higher = more binding, comparable within an allelic series) | binding signal (HOXC9 [25]): 10.9 upbm affinity estimate (log intensity, higher = more binding, comparable within an allelic series) | binding signal (HOXA7 [26]): 8.78 upbm affinity estimate (log intensity, higher = more binding, comparable within an allelic series) | binding signal (HOXB6 [27]): 12.2 upbm affinity estimate (log intensity, higher = more binding, comparable within an allelic series)

GCTTGGCC
binding signal (VENTX [1]): 7.86 upbm affinity estimate (log intensity, higher = more binding, comparable within an allelic series) | binding signal (SIX6 [28]): 8.94 upbm affinity estimate (log intensity, higher = more binding, comparable within an allelic series) | binding signal (HOXC9 [18]): 9.68 upbm affinity estimate (log intensity, higher = more binding, comparable within an allelic series) | binding signal (VENTX [3]): 7.97 upbm affinity estimate (log intensity, higher = more binding, comparable within an allelic series) | binding signal (SIX6 [29]): 8.84 upbm affinity estimate (log intensity, higher = more binding, comparable within an allelic series) | binding signal (HOXC10 [20]): 10.1 upbm affinity estimate (log intensity, higher = more binding, comparable within an allelic series) | binding signal (SIX6 [30]): 8.96 upbm affinity estimate (log intensity, higher = more binding, comparable within an allelic series) | binding signal (SIX6 [31]): 8.86 upbm affinity estimate (log intensity, higher = more binding, comparable within an allelic series) | binding signal (VENTX [5]): 7.9 upbm affinity estimate (log intensity, higher = more binding, comparable within an allelic series) | binding signal (SIX6 [32]): 8.89 upbm affinity estimate (log intensity, higher = more binding, comparable within an allelic series) | binding signal (SIX6 [33]): 8.89 upbm affinity estimate (log intensity, higher = more binding, comparable within an allelic series) | binding signal (SIX6 [34]): 8.86 upbm affinity estimate (log intensity, higher = more binding, comparable within an allelic series) | binding signal (SIX6 [35]): 8.99 upbm affinity estimate (log intensity, higher = more binding, comparable within an allelic series) | binding signal (SIX6 [36]): 9.01 upbm affinity estimate (log intensity, higher = more binding, comparable within an allelic series) | binding signal (HOXC9 [22]): 9.78 upbm affinity estimate (log intensity, higher = more binding, comparable within an allelic series) | binding signal (SIX6 [37]): 8.94 upbm affinity estimate (log intensity, higher = more binding, comparable within an allelic series) | binding signal (HOXC9 [23]): 9.65 upbm affinity estimate (log intensity, higher = more binding, comparable within an allelic series) | binding signal (HOXC10 [24]): 10 upbm affinity estimate (log intensity, higher = more binding, comparable within an allelic series) | binding signal (SIX6 [38]): 8.95 upbm affinity estimate (log intensity, higher = more binding, comparable within an allelic series) | binding signal (PROP1 [39]): 6.59 upbm affinity estimate (log intensity, higher = more binding, comparable within an allelic series) | binding signal (SIX6 [40]): 8.89 upbm affinity estimate (log intensity, higher = more binding, comparable within an allelic series) | binding signal (PROP1 [41]): 6.63 upbm affinity estimate (log intensity, higher = more binding, comparable within an allelic series) | binding signal (SIX6 [42]): 8.91 upbm affinity estimate (log intensity, higher = more binding, comparable within an allelic series) | binding signal (HOXC9 [25]): 9.69 upbm affinity estimate (log intensity, higher = more binding, comparable within an allelic series) | binding signal (PROP1 [43]): 6.65 upbm affinity estimate (log intensity, higher = more binding, comparable within an allelic series)

Source: article PMC11006913
